# Assay outcomes (PubChem)
# This is a sample that favours compounds with a hit; in the whole collection about 1.6% have one here.
# PG9 binder: small molecules binding HIV-1 gp120 antibody PG9; TR-FRET gp120-PG9 antibody binding; inhibition, % at 6.7 µM; 0.43% of 360,000 active; in the data active means inhibition above about 8.5%
# V-ATPase pHluor: alters yeast V-ATPase proton transport | 0.37% of 350,000 active | AID 504577 | response, % at 10 µM | S. cerevisiae, pHLuorin cytosolic pH fluorescence; in the data active means response mostly above about 7.3%, no sharp cut-off; inactive means mostly below about 5.4%; further: actives read high
# NPR2 activator: GC-B (human) receptor activation. HEK293-GC-B cells, CNP EC30, cGMP TR-FRET; 0% at EC30 CNP, 100% saturating CNP. activation, % at 10 µM. AID 1920062. P20594. 0.11% of 370,000 active;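 active means activation at 10 µM reaching about 35% in either raw or pattern-adjusted values, limit read from the data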
# Rev-erbA mod: modulators of human Rev-erb alpha DNA binding. activity, % at 10 µM. Rev-erbα–FITC-DNA binding, fluorescence polarization, 90 min. AID 1259318. 0.79% of 370,000 active. P20393;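 active means activity above about 14%, limit read from the data; passing the limit was not always enough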;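 further: 0% = DMSO wells with 35 nM protein and 100% = DMSO wells with 750 nM protein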
# GC-A act: GC-A (human) enzyme activation; HEK293 GC-A cells, cGMP TR-FRET, EC30 ANP; 0% at EC30 ANP, 100% saturating ANP; P16066; activation, % at 10 µM; AID 1671463; 0.14% of 370,000 active; in the data active means activation above about 40%
# NR1D1 mod conf: Rev-erb alpha (human) modulation, hit confirmation; shares compounds with Rev-erbA mod; Rev-erb alpha FITC-DNA binding, fluorescence polarization, 90 min; activation, % at 25 µM; 61% of 3,000 active; AID 1259319;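 active means activation at or above a set limit, or at least 3 SD above the negative control mean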;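 further: 0% = 35 nM protein with DMSO and 100% = 750 nM protein high control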
# RORg DNA counter: counter-screen for Rev-erb alpha modulators: RORgamma DNA binding; purified RORgamma protein-FITC-DNA binding, fluorescence polarization; 8% of 910 active; IC50, µM; shares compounds with Rev-erbA mod;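 active means Compounds whose fitted half-maximal concentration for disrupting protein-DNA binding is below 10 micromolar; the record names Rev-erb in its text, so the target is in doubt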
# * hit, by the source's call; x = not tested or not shown.
SMILES,PG9 binder,V-ATPase pHluor,NPR2 activator,Rev-erbA mod,GC-A act,NR1D1 mod conf,RORg DNA counter
COc1cccc(-c2nc(CS(=O)(=O)CC(=O)NCCCc3ccccc3)c(C)o2)c1,4.1,-0.3,-2.0,59.8*,-15.2,36.8*,>40
CCOc1ccc(-c2nc(S(=O)(=O)c3ccccc3)c(NC)o2)cc1,-1.6,-0.6,-10.5,46.7*,-4.1,12.1,x
Cc1ccc(OCC(=O)Nc2ccc(Cl)cc2)c(-n2nc3ccccc3n2)c1,0.0,2.0,-6.8,68.5*,-1.7,10.0,x
COc1ccc2cc(S(=O)(=O)N3CCCC3)ccc2c1,0.5,1.2,1.8,-4.6,1.7,x,x
COCCNc1nc2c(-c3cccc(C(F)(F)F)c3)nnn2c2ccccc12,-2.2,-8.2,41.8*,51.8*,39.0,18.1*,x
COC(=O)Cn1c(=NC(=O)c2ccc(S(=O)(=O)N3CCc4ccccc4C3)cc2)sc2cc(OC)ccc21,6.5,2.8,9.7,39.5*,7.4,2.2,x
C=C(C)Cc1c(C)c(C#N)c2nc3ccccc3n2c1N1CCCCC1,-1.4,-3.1,-4.2,24.8*,-5.7,4.2,x
CN(CCc1ccccn1)C(=O)c1cc2ccccn2n1,x,x,-4.0,-1.2,2.8,x,x
CN1C(=O)CSC1=NC12CC3CC(CC(C3)C1)C2,2.0,-0.3,1.8,11.3,2.5,x,x
COCCn1c(SCC(=O)NNC(=O)c2ccc(OC)c(OC)c2)nc2ccccc2c1=O,-3.2,-3.4,-1.0,-7.2,-3.0,x,x
O=C1c2ccccc2C(=O)N1CCC#Cc1ccc2cc(CCCO)oc(=O)c2c1,0.9,-0.9,-1.4,16.1*,3.3,0.3,x
CC(C)c1nc2sc3c(NCc4ccccc4)ncnc3c2c2c1COC(C)(C)C2,-0.5,0.4,19.0,23.8*,35.1,9.6,x
c1ccc(CSc2ncccc2-c2nc3ccccc3[nH]2)cc1,x,x,-6.5,3.1,-2.2,x,x
CC1(Cc2ccccc2C#N)C(=O)Nc2ccc(OC(F)(F)F)cc21 (stereo unspecified),-1.1,x,-10.5,28.2*,-8.8,25.9*,x
